From PubChem BioAssay
LDHA block – inhibitors of human lactate dehydrogenase A. P00338. purified LDHA, NADH/diaphorase-resazurin fluorescence; active compounds read low. activity change, % (values are at about 110 or 230 µM). 480,000 tested, 0.15% active; in the data active = activity change below about -30%; inconclusive = mostly about -25% to -30%;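 also: plate controls were DMSO wells for no effect and wells without enzyme for full effect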
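Resorufin fluorescence (ex540/em590), read at 0 and 20 min after diaphorase/resazurin addition, reports the NADH left after a 5 min room-temperature reaction of 2 nM human LDH5 with 0.06 mM NADH and 0.2 mM pyruvate.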
GLP1R cytotox – cytotoxicity in counter-screen for GLP-1R inverse agonists. AID 624418. Potency, µM (highest dose often 38.3 µM), for inactives: top-dose activity change, negative = inhibition, most hits filed as inhibitors. HEK293 cAMP-luciferase reporter cells, luminescence, 24 h. 410,000 tested, 0.13% active;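 also: loss of luciferase light is scored as toxicity; potency is read from the fitted curve at half-maximal effect; % is scaled to controls: 0 for no effect and ±100 for the full control effect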
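MLSMR compounds, 24 hr on cells at 37 deg C/5% CO2; luminescence after luciferase reagent (12 min RT). Inhibition counted as the undesired cytotoxic outcome.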
GLP-1R inv ag – inverse agonists of human GLP-1 receptor | P43220 | HEK293 GLP-1R CRE-luciferase, luminescence, 24 h; GLP-1R form is constitutively active | Potency, µM (series often up to 38.3 µM), for inactives: at the highest dose activity change, negative = inhibition, usual class: inhibitors | 410,000 tested, 1.6% active | AID 624417; also: potency is read from the fitted curve at half-maximal effect; % is scaled to controls: 0 for no effect and ±100 for the full control effect; nearly all actives have a fitted effect of over 55% in size
Target sequence (P43220 whole entry, looked up): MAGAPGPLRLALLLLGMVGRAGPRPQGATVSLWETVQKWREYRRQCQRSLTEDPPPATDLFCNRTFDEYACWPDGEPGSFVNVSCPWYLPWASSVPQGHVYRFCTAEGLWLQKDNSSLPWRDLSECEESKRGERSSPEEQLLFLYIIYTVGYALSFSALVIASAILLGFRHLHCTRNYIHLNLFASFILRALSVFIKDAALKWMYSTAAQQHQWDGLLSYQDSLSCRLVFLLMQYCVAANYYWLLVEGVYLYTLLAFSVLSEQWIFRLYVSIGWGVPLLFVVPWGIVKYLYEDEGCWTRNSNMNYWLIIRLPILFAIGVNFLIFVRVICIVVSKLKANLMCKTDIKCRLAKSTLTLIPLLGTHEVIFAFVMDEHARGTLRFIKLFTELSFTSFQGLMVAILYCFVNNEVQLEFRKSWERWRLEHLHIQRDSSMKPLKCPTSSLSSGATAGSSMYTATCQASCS
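GLP-1R inverse agonism mode: basal reporter luminescence in engineered HEK293 cells measured after one day of compound exposure at 37 deg C, with a 12 min room-temperature detection step.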
GLP-1R agonist – GLP-1 receptor (human) agonism; P43220; HEK293 GLP-1R CRE-luciferase, luminescence, 4-6 h; cells express a hypersensitive GLP-1R form; Potency, µM (top dose mostly 45.6 µM), for inactives: at the top dose activation, hits mostly activators; 380,000 tested, 0.007% active; AID 624172; also: potency is read from the fitted curve at half-maximal effect; % of control where 0% means no effect
ClpP mod – qHTS Assay for Activators of ClpP; purified B. subtilis ClpP, FRET peptide cleavage, 20 min; Potency, µM (top dose mostly 57.5 µM), for the others: at the top dose activity change, negative = active; 340,000 tested, 1.9% active; active = well fitted falling curve with a large enough effect; inconclusive = small, poorly fitted or top-dose-only effect; inactive = no such curve, though single readings can be large or run the other way; also: potency is read from the fitted curve at half-maximal effect; the source files actives as falling curves though it sought activators and does not explain the sign; nearly all actives have a fitted effect of over 65% in size
Target sequence (P80244 whole entry, looked up): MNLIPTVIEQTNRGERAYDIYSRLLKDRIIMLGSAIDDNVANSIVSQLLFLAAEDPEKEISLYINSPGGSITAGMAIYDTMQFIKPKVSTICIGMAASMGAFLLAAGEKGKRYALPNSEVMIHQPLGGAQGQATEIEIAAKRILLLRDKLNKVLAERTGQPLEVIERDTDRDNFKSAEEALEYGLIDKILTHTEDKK
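Purified B. subtilis ClpP, 10 microg/mL final in Tris/HCl pH8 with KCl, BSA, glycerol and Tween-20, cleaved an Abz/nitrotyrosine-quenched decapeptide. Fluorescence (ex 320, em 430) was read at 0 and 20 min at room temperature. Delta was normalized to 5.8 microM ADEP and DMSO/no-enzyme controls.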
p53 reactivation – mutant p53 re-activation in reporter cells; Potency, µM (highest dose often 92.2 µM), for the others: top-dose activity change, positive = activation, hits mostly activators; AID 504706; H1299 p53-A138V BP100-luciferase reporter, luminescence, 24 h; 320,000 tested, 0.063% active; also: potency is read from the fitted curve at half-maximal effect; % of control where 0% means no effect; nearly all actives have a fitted effect of over 45% in size
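p53-null H1299 cells stably carrying temperature-sensitive p53-A138V and a BP100-luciferase reporter were pinned with compounds (4-point, 1:5 series) and held 24 hrs at 37 deg C. Luminescence was read 10 min after detection reagent.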
* = called active by the depositor; i = inactive; ? = inconclusive; . = not tested or not shown; ! = not confirmed by another sample; [ ] = remark or other dose. Only some compounds are listed: those with a hit (about 2.9% of all), similar ones and a draw of the others. Unless noted, calls follow the shape of the dose curve; as a rule, active = well fitted curve in the direction sought with a large enough effect; inconclusive = small, poorly fitted or top-dose-only effect, or another doubt; inactive = no such curve, though single readings can be large; an effect the other way counts as inactive or inconclusive.

SMILES	LDHA block	GLP1R cytotox	GLP-1R inv ag	GLP-1R agonist	ClpP mod	p53 reactivation
Cc1ccc(CNC(=O)c2ccc(-c3nc(CN4CCc5ccccc54)c(C)o3)cc2)cc1	-11	-7%	-25%	-7%	-1%	.
FC(F)C(F)(F)Oc1cccc(Nc2nccn3c(-c4ccc5ccccc5c4)cnc23)c1	-79*	-5%	11µM*	-1%	4%	.
Nc1ccc(O)cc1C(=O)OCC(=O)C12CC3CC(CC(C3)C1)C2	16	29%	-11%	12%	22µM*	26%
COc1cccc(-c2nn(C)c3sc(C(=O)NCc4ccc5c(c4)OCO5)cc23)c1	-3	-15%	11%	12%	5%	-6%
c1ccc(-c2noc(-c3cccnc3)n2)cc1	-14	1%	10%	-5%	-2%	.
Cn1c(C(=O)NCc2ccco2)cc2c(=O)[nH]c3ccccc3c21	-7	-1%	72%	5%	28µM*	-7%
Cc1nc(SCC(=O)N2CCCCC2)c2c(C)c(C)sc2n1	-15	2%	?	31%	.	-8%
CCc1sc(C(=O)NCc2ccccc2)cc1C	-4	12%	-19%	9%	.	10%
Cc1cccc(CNC(=O)c2ccccc2N)c1	1	6%	-4%	-2%	8.9µM*	?
CCOC(=O)C1=C(CNCc2ccc(C)cc2)NC(=O)NC1c1ccc(OC)cc1 (centres undefined)	8	?	13µM*	10%	8%	0%
CC(=O)c1ccc(NC(=S)N(CCCN(C)C)Cc2ccccc2)cc1	-7	-7%	?	7%	.	-4%
O=S(=O)(Nc1ccccc1)c1ccc(-c2csnn2)cc1	-4	?	-25%	4%	.	-4%
CC1CCN(c2nc3ccccn3c(=O)c2C=O)CC1	0	-7%	15%	7%	3%	0%
Cc1nn(CC(O)COc2ccc3c(c2)CCC3)c(C)c1C (centres undefined)	-2	-8%	?	26%	0%	-2%
Cc1nc2ccccc2c(N)c1C(=O)/C=C/c1ccccc1	-5	?	10µM*	-3%	.	2%
COc1ccc(N2CCN(C(=O)c3oc4ccccc4c3NC(=O)Cc3cccc(OC)c3)CC2)cc1	-1	-13%	8.9µM*	3%	-2%	8%
COc1cc(/C=N/O)c(Br)cc1OCc1ccccc1	3	.	.	.	.	.
N#Cc1c(-c2ccc3c(c2)OCO3)csc1N	3	2%	27%	9%	-3%	-1%
CCCCc1c(C)nc2c(OC)cccc2c1SCCC(=O)O	-7	14%	9%	-1%	32µM*	-11%
CC(=O)/C(N=Nc1nc2c([nH]1)c(=O)n(C)c(=O)n2C)=C(\C)O	-1	2%	80%	13µM*	-1%	0%
CC(CCCN(C)C)C(Cc1ccccc1)c1ccccc1 (centres undefined)	-1	-8%	11µM*	4%	.	.
CCCCOP(=O)(OCCCC)C(Nc1ccccc1)c1ccc2c(c1)OCO2 (centres undefined)	2	-8%	7.9µM*	-32%	1%	-13%
O=C(c1ccc(CS(=O)c2ccccc2Cl)o1)N1CCN(c2cccc(Cl)c2)CC1 (centres undefined)	-7	?	0.89µM*	.	-2%	.
O=C(NCCN1CCN(S(=O)(=O)c2ccc([N+](=O)[O-])cc2)CC1)C(=O)Nc1ccccc1	-1	-1%[7.66 µM]	-9%[7.66 µM]	-2%	28µM*	3%
COC(=O)N/N=C\c1ccc(OC/C=C/c2ccccc2)cc1	-13	2%	9%	3%	-1%	13%
SMILES	LDHA block	GLP1R cytotox	GLP-1R inv ag	GLP-1R agonist	ClpP mod	p53 reactivation
Nc1ccccc1C(=O)NCc1ccncc1	7	.	.	.	.	.
Cc1nonc1C(=O)N/N=C/c1ccc(O)c(O)c1	9	-5%	100%	-11%	28µM*	?
Cc1cc(N2CCN(C)CC2)nc2ccc(NC(=S)NCc3cccs3)cc12	-6	?	1µM*	2%	.	7%
COc1ccc2[nH]c3c(NCc4ccco4)ncnc3c2c1	2	-14%	33%	8%	16µM*!	?
COc1ccc2c(C)cc(SCC(=O)NC3CCCC3)nc2c1	-3	-1%	11µM*	14%	-27%	-2%
CC(=O)OCC1OC(Sc2cccc3cccnc23)C(OC(C)=O)C(OC(C)=O)C1OC(C)=O (centres undefined)	0	?	?	5%	16µM*	-7%
CC(=O)N1CCN(Cc2nc(C(c3ccccc3)c3ccccc3)no2)CC1	-7	2%	3%	12%	.	2%
CN(CCOc1ccccc1)CC(O)COc1ccccc1 (centres undefined)	-9	-23%	?	9%	.	-1%
COC(=O)c1ccccc1NC(=O)c1ccc(COc2cc(C)cc(C)c2)o1	-6	0%	?	0%	20µM*!	16%
Cc1ccc2[nH]c(=O)c(CN(Cc3cccnc3)Cc3nnnn3CC3CCCO3)cc2c1 (centres undefined)	-4	-13%	15%	7%	-25%	-5%
COc1cccc(NC(=O)CN2CCN(S(=O)(=O)c3ccc(F)cc3)CC2)c1	-6	-6%	13%	4%	0%	-4%
CCCCNC(=O)CN1C(=O)c2c(c3ccccc3n2C)C1c1ccc(OC)cc1 (centres undefined)	2	-25%	?	.	32µM*	.
O=C(CN1CCN(c2ccc(Cl)cc2)CC1)Nc1ccc(F)c(F)c1	-7	5%	2.8µM*	-12%	-1%	0%
CCOc1ccc(C(=O)Nc2ccc3nc(Nc4cccc(C(F)(F)F)c4)cc(C)c3c2)cc1OCC	-1	1%	-6%	0%	?	.
COc1ccccc1NC(=O)c1sc2nc(-c3ccco3)ccc2c1N	-5	i	8%	-3%	3%	4%
COc1ccc(N2CCN(Cc3nc(N)nc(Nc4ccc(C)c(Cl)c4)n3)CC2)cc1	10	-25%	?	-2%	4%	3%
CCN(Cc1ccccc1)C(=O)c1ccc(NC(=O)c2ccc(OC)cc2)cc1	-12	2%	?	0%	-1%	4%
CCn1c2ccccc2c2cc(/C=N/NC(=O)c3ccccc3)ccc21	-8	?	?	-5%	22µM*	0%
CCOC(=O)Nc1ccccc1	-5	.	.	.	.	.
C/C(=N\NC(=O)C(C)n1nc(C)c([N+](=O)[O-])c1C)c1ccccc1O (centres undefined)	-5	3.2µM*	?	1%	-4%	27%
